Sampled rows, rich in hits. Any-hit rate of the full collection: about 6.5%.
HCMV antiviral = blocks human cytomegalovirus replication | HFF cells, HCMV-luciferase reporter, 72 h; active compounds read low | activity change, negative = inhibition, % at 57.5 µM | 4.5% of 410,000 active | AID 1259415; in the data active = activity change below about -60%; inconclusive = no clear call, values can overlap the other calls; inactive = above about -39%
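Two-dose cell screen: HFF monolayers treated with compounds and infected with luciferase-expressing HCMV at 1 PFU/cell, 72 h at 37C, then lysed for luciferase measurement.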
Lassa entry inh = Lassa virus entry inhibition; Lassa virus pseudotype entry inhibition, cell reporter; Potency, µM (series often up to 37.9 µM), without a hit: at the top dose activity change, negative = inhibition, usual class: inhibitors; 1.2% of 300,000 active; AID 540256; calls by dose curve; tested in HEK293 cells; note: potency is the fitted concentration of half-maximal effect; nearly all actives have a fitted effect of over 50% in size
Vaccinia Venus = inhibitors of vaccinia virus (Venus reporter); Vaccinia virus Venus reporter expression, fluorescence; Potency, µM (highest dose often 36.5 µM), for the others: at the highest dose activity change, negative = inhibition, most hits filed as inhibitors; 0.46% of 330,000 active; calls by dose curve; tested in A549 cells; note: potency is the fitted concentration of half-maximal effect; nearly all actives have a fitted effect of over 30% in size
FMDV inh = foot and mouth disease virus antiviral activity; AID 1159524; Potency, µM (top dose mostly 57.9 µM), for the others: at the top dose activity change, negative = inhibition, hits mostly inhibitors; FMDV antiviral cell-based qHTS; 1.2% of 410,000 active; calls by dose curve; tested in HEK293T cells; note: read-out not given here; potency is the fitted concentration of half-maximal effect; nearly all actives have a fitted effect of over 45% in size
Marburg entry inh = inhibitors of Marburg virus binding or cell entry; Marburg virus pseudotyped entry inhibition, cell reporter; Potency, µM (highest dose often 37.8 µM), without a hit: top-dose activity change, negative = inhibition, most hits filed as inhibitors; 1.8% of 300,000 active; calls by dose curve; tested in HEK293 cells; note: potency is the fitted concentration of half-maximal effect
VACV mCherry inh = vaccinia inhibition (mCherry reporter) | 0.63% of 310,000 active | Vaccinia virus mCherry reporter infection, fluorescence | Potency, µM (doses to about 36.5 µM), for the others: at the highest dose activity change, negative = inhibition, most hits filed as inhibitors; calls by dose curve; tested in A549 cells; note: potency is the fitted concentration of half-maximal effect; nearly all actives have a fitted effect of over 35% in size
Starred values were filed as active, the others as inactive; i = inactive; ? = inconclusive; · = not tested or not shown; + = active, no number; ! = not confirmed by another sample; [ ] = another dose, or the depositor's remark. % is set by controls: 0 for no effect and ±100 for the full control effect.

SMILES	HCMV antiviral	Lassa entry inh	Vaccinia Venus	FMDV inh	Marburg entry inh	VACV mCherry inh
CCc1cccc(NC(=O)Nc2ccc(Oc3ccc4nc(NC(=O)OC)[nH]c4c3)cc2)c1	·	13µM*	·	·	·	·
Cc1cc(Cl)ccc1NC(=S)NCc1ccc(Cl)cc1	35	-3%	?	-7%	0%[46.1 µM]	?
Cc1nn(Cc2ccc(C(=O)Nc3ccccc3C(F)(F)F)o2)c(C)c1Br	-10	?	·	-3%	?	·
CC(C)(C)C(=O)O/N=C(\N)Cc1ccc(-c2csnn2)cc1	23	?	-14%	-7%	8.9µM*	i
CCOc1ccc(C2CC(c3c(O)c4ccccc4oc3=O)=NN2c2ccccc2)cc1OC (stereo not given)	-78*	?	-18%	-7%	-6%[46.1 µM]	?
COc1cc(-c2nc(Cn3nnc(C(=O)Nc4ccc(C)cc4C)c3C)c(C)o2)cc(OC)c1OC	-10	-7%[46.1 µM]	-17%	?	2%[46.1 µM]	-23%
CCNC(=O)CSc1nnc(-c2cccc(S(=O)(=O)N3CCOCC3)c2)o1	12	27%	?	-6%	19%[46.1 µM]	11µM*
CN(C)CC/C=C1\c2ccccc2Sc2cc(F)c(Cl)cc21	-65*	?	?	?	14µM*	-9%
CCOc1cc(/C=C2\C(=O)N(Cc3ccc(C)cc3)C(C)=C2C(=O)OC)ccc1O	23	?	-19%	35µM*	2%	·
COc1ccc(NC(=O)N2c3ccc(OC)cc3[C@@H](NC(=O)OCc3ccccc3)[C@H](C)[C@H]2c2ccccc2)cc1	3	·	·	·	·	·
Cc1cnc(-n2ncc(C(=O)NCCc3cccnc3)c2C)nc1-c1cccs1	·	·	-19%	-5%	·	?
COc1ccc(C(=O)/C=C/c2ccc(N3CCCCC3)c([N+](=O)[O-])c2)c(OC)c1	-21	?	?	?	4%	11µM*
CCc1ccc2nc3c(c(C(=O)O)c2c1)CCC3	5	?	·	-3%	-1%	·
COc1cccc(C(=O)OCC(=O)N2CCC(Cc3ccccc3)CC2)c1OC	28	·	·	?	·	·
Cc1nn2c(NCc3ccccn3)c3c(nc2c1-c1ccccc1)CCC3	-83*	?	?	?	?	10µM*
CC(NC(=O)/C(C#N)=C/c1ccc(OCC(=O)O)cc1)c1ccccc1 (stereo not given)	23	·	·	1%	·	·
Cc1noc(C)c1COc1ccccc1C(=O)N1CCN(S(=O)(=O)c2ccc(C(C)C)cc2)CC1	-75*	·	-13%	?	·	-12%
O=C(Nc1ccc(Oc2cccc(C(F)(F)F)c2)nc1)c1cccs1	-61*	-10%[46.1 µM]	9%	?	?	1%
COc1ccc(Cn2c(C(=O)O)c(CNCCc3ccccc3Cl)c3ccc(C)cc32)cc1	-105*	-27%[46.1 µM]	?	-54%	·	?
COc1cc(OC)cc(C(=O)N[C@H](C(=O)OCC(=O)Nc2ccc(C)cc2C)C(C)C)c1	-90*	-15%	-8%	-8%	2%	-20%
O=C1CC(c2ccccc2)=Nc2ccc(Br)cc2N1	-68*	?	-25%	7%	?	-27%
Cc1[nH]n(-c2ccccc2)c(=O)c1/C=N/Nc1nncc(-c2ccccc2)n1	-99*	4.1µM*	?	·	4.1µM*	4µM*
CCCCCCCCCCCCC[N+](C)(C)Cc1ccccc1	·	·	11µM*	28µM*	·	11µM*
CCC(=O)N1[C@@H]2Cn3c(cccc3=O)[C@H]1[C@@H](C(=O)NC1CCCCC1)[C@@H]2CO	5	·	·	·	·	·
O=C(CSC1=NCCN1)Nc1cccc([N+](=O)[O-])c1	13	-9%	-17%	18µM*	?	-21%
SMILES	HCMV antiviral	Lassa entry inh	Vaccinia Venus	FMDV inh	Marburg entry inh	VACV mCherry inh
CCCCSC(=S)NC1CCS(=O)(=O)C1 (stereo not given)	-84*	4%	-25%	-27%	?	?
COC(=O)C1=C(N)Oc2cc(C)[nH]c(=O)c2[C@@H]1c1ccncc1	·	·	·	·	3%	·
COc1cccc(Cn2c(C)c(CNC3CCCCC3)c(C(=O)O)c2C)c1	-102*	?	-11%	-7%	25%[46.1 µM]	-14%
CN(c1ccccc1)c1ccc(/C=N/NC(=O)CC#N)cc1	?	15µM*	-6%	2%	13µM*	-3%
COc1ncccc1C(=O)NC1CCCc2c1cnn2-c1cc(C)cc(C)c1 (stereo not given)	-61*	-10%[46.1 µM]	-3%	6%	?	-9%
Cc1cc2nc(CCN(C(=S)NCC3CCCO3)C3CCCC3)[nH]c2cc1C (stereo not given)	-63*	·	·	0%	·	·
CCOC(=O)c1csc(NC(=O)c2ccc(OCC)cc2)n1	-61*	?	-26%	?	?	?
Cc1c(Cl)cccc1N=Cc1ccc([N+](=O)[O-])s1	-108*	?	·	0%	?	·
Cc1ccc(-c2c[n+](CC(=O)Nc3ccc(C)cc3C)c3n2CCC3)cc1	-71*	-18%	-7%[7.34 µM]	-7%	-1%[46.1 µM]	i[7.34 µM]
COCCn1c(SCC(=O)Nc2ccccc2OC)nc2c(oc3ccccc32)c1=O	-63*	·	·	?	·	·
COc1ccccc1N1CCN(c2nc(CNC(=O)c3cc(C)oc3C)nc3ccccc23)CC1	·	·	-5%	-23%	·	-13%
Nc1ncc(Br)cc1S(=O)(=O)Nc1cc(C(F)(F)F)cc(C(F)(F)F)c1	-101*	14µM*	?	-9%	?	?
CCN(Cc1ccccc1)C(=O)COC(=O)c1cc(S(=O)(=O)Nc2c(C)n(C)n(-c3ccccc3)c2=O)ccc1C	-65*	-16%[46.1 µM]	-11%	14%	-13%[46.1 µM]	-4%
Nc1ccc(Br)cc1Br	-12	·	-10%	65%	·	i
COc1ccc(C(=O)N/N=C(\C)c2ccccn2)cc1OC	-112*	5.6µM*	?	?	6.3µM*	2.2µM*
COc1ccc2c(c1)c(CC(=O)O)c(C)n2C(=O)c1ccc(Cl)cc1	-21	-12%	?	-21%	?	-13%
COc1ccc(-c2c(C#N)c(SCC(=O)Nc3ccc(Br)cc3)nc(C)c2C(=O)Nc2ccccc2)cc1	4	-3%[46.1 µM]	-7%	-12%	·	-3%
Oc1ccc(Cl)cc1-c1cc(-c2ccccc2Cl)[nH]n1	118	-4%	·	38%	-1%	·
COC(=O)C(C)Oc1ccc2cc(-c3ccccc3)c(=O)oc2c1 (stereo not given)	0	12%[46.1 µM]	-19%	15%	?	-27%
Clc1cccc(-c2nnc(SCc3nc4ccccc4[nH]3)n2Cc2ccco2)c1	?	-12%	·	-23%	0%	·
COc1ccc(C=CC(=O)C=CC=Cc2ccccc2)cc1	19	?	-7%	-10%	?	-7%
CC(C)CN=c1cc(-c2ccccc2)oc2ccc(Cl)cc12	20	?	-25%	11%	18µM*	·
Cc1oc2cc(OC(=O)c3ccco3)ccc2c(=O)c1-c1nc2ccccc2n1C	-40	1%	-8%	-12%	13%	-18%
O=C(Nc1ccccc1)C1CC(=O)N(C2CCCCC2)C1 (stereo not given)	17	-5%	-8%	-17%	14%	·

Screens (PubChem BioAssay)
